Results taken from PubChem BioAssay AID493221 (Johns Hopkins Ion Channel Center, 2011).
In all, about 2,400 compounds went through this assay and about 1,700 (71%) were called active.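 Rule for the calls: active = choline transporter activity left, mean of duplicates at 10 µM, below buffer-only control mean minus 3 SD; inactive = the rest.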 The set was probably picked from earlier hits. The list is a sample of the results.

Target: High affinity choline transporter 1 (Homo sapiens) (UniProt Q9GZV3)
Assay: human choline transporter blockers – cell-based, membrane potential dye, duplicate, confirmation (AID 493221)
Settings: CHT-expressing cells, at 10 µM, LV-to-AA substituted CHT, HEK293 cells

Sequence of High affinity choline transporter 1 (Homo sapiens) (Q9GZV3 whole entry, looked up): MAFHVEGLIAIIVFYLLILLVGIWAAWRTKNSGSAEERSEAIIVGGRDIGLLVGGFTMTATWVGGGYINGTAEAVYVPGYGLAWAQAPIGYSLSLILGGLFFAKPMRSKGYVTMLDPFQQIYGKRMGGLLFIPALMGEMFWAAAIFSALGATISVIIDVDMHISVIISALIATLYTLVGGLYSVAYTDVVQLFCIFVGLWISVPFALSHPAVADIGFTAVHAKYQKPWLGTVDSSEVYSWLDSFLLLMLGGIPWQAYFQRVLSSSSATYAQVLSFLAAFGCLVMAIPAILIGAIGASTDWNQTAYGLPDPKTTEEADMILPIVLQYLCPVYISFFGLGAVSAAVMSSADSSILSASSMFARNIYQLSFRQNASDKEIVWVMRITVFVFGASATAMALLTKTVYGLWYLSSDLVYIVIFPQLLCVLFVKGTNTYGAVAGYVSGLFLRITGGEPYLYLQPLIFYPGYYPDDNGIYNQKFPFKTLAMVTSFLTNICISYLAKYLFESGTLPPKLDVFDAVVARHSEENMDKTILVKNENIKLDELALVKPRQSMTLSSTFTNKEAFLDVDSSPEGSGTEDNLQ

Row | Structure (SMILES) | CHT activity remaining % of control (stronger effect = lower value)
1 | Cc1nc2ccccn2c1P(=S)(N1CCCCC1)N1CCCCC1 | 61.1% (active)
2 | COc1ccccc1N1CCN(C(CNC(=O)Oc2ccccc2)c2cccnc2)CC1 (stereo not drawn) | inactive
3 | C[N+]1(C)CCOC(O)(c2ccc(-c3ccc(C4(O)C[N+](C)(C)CCO4)cc3)cc2)C1 (stereo not drawn) | 4.79% (active)
